# From PMC5540273 (PLoS ONE, 2017)
# Tested on: CSNK2A2
# 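Note: kd values determined as follow-up on hits from a single-replicate KINOMEscan panel screen.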
row,SMILES,Kd [µM]
1,Nc1ncnc2[nH]c(-c3ccccc3)nc12 [AH5015],1.1
2,COc1ccccc1CNC(=O)c1cc(C(=O)c2ccccc2C)c[nH]1 [GSK364507],5.1
3,COc1cc2ncnc(Nc3ccc4nc(-c5ccccc5)[nH]c4c3)c2cc1OC.Cl [GW282450],> 10
4,Clc1cc(Cl)cc(Nc2ccnc(Nc3cc(Cl)cc(Cl)c3)n2)c1 [GSK175726],> 10
5,Fc1cc(Cl)ccc1Nc1ccnc2cc(-c3ccc(CN4CCCCC4)o3)ccc12 [GW560116],> 10
6,Cc1cccc(-c2nc(Nc3ccc4[nH]ncc4c3)c3ccccc3n2)n1 [GW857175],0.042

# Tested on: DDR1
row,SMILES,Kd [µM]
1,COC(=O)c1c(-c2ccccc2)c2cc(OC)ccc2c(=O)n1Cc1ccccc1,0.28
2,CC(=O)Nc1nc2cnc(Nc3cc(NC(=O)c4cccc(CCC#N)c4)ccc3C)nc2s1,> 10
3,Cc1ccc(NC(=O)Nc2cc(C(C)(C)C)nn2-c2ccccc2)cc1 [GSK1014915],1.3
4,Cl.O=C(Nc1cccc(-c2nn3ncccc3c2-c2ccnc(Nc3cccnc3)n2)c1)c1c(F)cccc1F [GSK312879],0.14
5,Cc1ccc(NC(=O)Nc2cccc(Cl)c2)cc1-c1ccc(C(=O)Nc2ccncc2)cc1 [GSK1398468],0.076
6,COC(=O)c1c(-c2ccccc2)c2cc(C(=O)O)ccc2c(=O)n1Cc1ccccc1,0.16
7,Cc1cccc(-c2nc(-c3ccc(S(C)(=O)=O)cc3)sc2-c2ccnc(NCCc3ccccc3)c2)c1,0.23
8,O=C(Nc1ccccc1)Nc1cccc(Oc2ccc3nccn3n2)c1,0.024
